About 3,600 (1.2%) of roughly 310,000 compounds were called active.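 The calls were made as follows: active = ratio plate-corrected score three or more library SD toward inhibition, starting fluorescence score within five deviations; inactive = the rest.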 This excerpt belongs to a sample that is enriched for actives.

Chain of Anoctamin-1 (Mus musculus) (Q8BHY3 whole entry, looked up): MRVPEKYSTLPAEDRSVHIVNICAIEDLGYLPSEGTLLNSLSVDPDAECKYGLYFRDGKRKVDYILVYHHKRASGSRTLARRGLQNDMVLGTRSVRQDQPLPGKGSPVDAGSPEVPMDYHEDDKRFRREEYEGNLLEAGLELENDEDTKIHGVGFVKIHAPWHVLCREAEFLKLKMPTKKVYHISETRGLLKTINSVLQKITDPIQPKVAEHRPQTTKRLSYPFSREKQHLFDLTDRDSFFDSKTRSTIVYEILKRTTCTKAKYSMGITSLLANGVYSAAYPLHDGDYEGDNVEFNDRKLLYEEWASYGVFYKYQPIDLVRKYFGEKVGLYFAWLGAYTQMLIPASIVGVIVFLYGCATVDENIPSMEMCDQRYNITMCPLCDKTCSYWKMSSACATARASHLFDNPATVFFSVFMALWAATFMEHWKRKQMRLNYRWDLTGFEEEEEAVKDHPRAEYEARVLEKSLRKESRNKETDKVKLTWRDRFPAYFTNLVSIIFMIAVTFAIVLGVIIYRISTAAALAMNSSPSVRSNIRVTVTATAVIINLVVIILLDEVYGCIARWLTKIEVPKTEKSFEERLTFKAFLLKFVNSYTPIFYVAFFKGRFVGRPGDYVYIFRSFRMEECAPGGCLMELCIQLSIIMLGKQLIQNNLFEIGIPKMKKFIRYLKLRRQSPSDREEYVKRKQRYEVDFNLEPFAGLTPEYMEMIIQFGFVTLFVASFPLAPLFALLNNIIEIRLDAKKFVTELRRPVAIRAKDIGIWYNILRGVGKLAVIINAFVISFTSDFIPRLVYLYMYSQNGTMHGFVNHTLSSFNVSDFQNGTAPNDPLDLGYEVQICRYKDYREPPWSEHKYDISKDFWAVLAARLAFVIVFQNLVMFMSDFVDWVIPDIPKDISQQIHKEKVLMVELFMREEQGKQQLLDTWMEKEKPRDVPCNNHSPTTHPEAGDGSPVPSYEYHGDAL

This assay concerns the target Anoctamin-1 (Mus musculus) (UniProt Q8BHY3). Nature of the assay: TMEM16A chloride channel inhibitors, primary screen, cell-based, HTS (AID 588511).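 As to normalized B-score (activity score, 25-100; higher = stronger inhibition): score derived from kinetic fluorescence span divided by baseline fluorescence per well.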 To be noted: HEK293 TMEM16A/YFP iodide influx fluorescence, ionomycin; at 10 µM.
Consider `CC(C)c1ccc2c(c1)c(SC(C)(C)C)c(CC(C)(C)C(=O)O)n2Cc1ccc(Cl)cc1`, for which the normalized B-score (activity score, 25-100; higher = stronger inhibition) is 100 (active).

As to `O=S(=O)(c1ccccc1)N1CCc2ccccc21`, the normalized B-score (activity score, 25-100; higher = stronger inhibition) result was “inactive”.

With `CCC(C)c1ccccc1N1CC(C(=O)N2CCN(S(=O)(=O)c3ccc(F)cc3)CC2)CC1=O` (configuration not stated), the normalized B-score (activity score, 25-100; higher = stronger inhibition) entry was “inactive”. As for `Fc1ccccc1CNC(=S)Nc1ccc(Cl)cc1`, the entry is “inactive”; as for `O=C(CSc1nnc(-c2cccnc2)n1Cc1ccco1)c1ccc(Cl)c(Cl)c1`, “inactive”.

Turning to `CC(C)NC(=O)NCCCCCCS(C)=O` (configuration not stated), the normalized B-score (activity score, 25-100; higher = stronger inhibition) entry was “inactive”.

For `CCN1CC=C2C(C#N)=C(N)C(C#N)(C#N)[C@H](c3ccoc3)[C@H]2C1`, the normalized B-score (activity score, 25-100; higher = stronger inhibition) entry is “inactive”.

As for `CC(C)(C)C(=O)/C(C#N)=C/c1ccc(O)cc1`, the normalized B-score (activity score, 25-100; higher = stronger inhibition) was 25 (active). For `CCOC(=O)c1cccc(NC(=O)CCc2c(C)nc3ncnn3c2C)c1` the value was “inactive”; for `Cc1oc(-c2ccccc2F)nc1CS(=O)CC(=O)NCCN1CCCCC1C` (configuration not stated), “inactive”.

In the case of `S=C(NCc1cccs1)Nc1ccc(Cl)cc1`, the normalized B-score (activity score, 25-100; higher = stronger inhibition) was 25 (active). For `CC(C)Nc1nnc(SCC(=O)/C=C2\N(C)c3ccccc3C2(C)C)s1`, the normalized B-score (activity score, 25-100; higher = stronger inhibition) entry was “inactive”. As to `CN1C(CC(=O)Nc2ccc(Br)cc2)c2ccccc2CC1(C)C` (configuration not stated), the normalized B-score (activity score, 25-100; higher = stronger inhibition) result was “inactive”.

In the case of `CC(=O)N/N=C(\C)c1ccc(Br)cc1Br`, the normalized B-score (activity score, 25-100; higher = stronger inhibition) entry is “inactive”. Take `Clc1ccccc1SCc1nc2ccccc2[nH]1`: the normalized B-score (activity score, 25-100; higher = stronger inhibition) entry is “inactive”. Turning to `CCOC(=O)C1=C(CN2CCCCCC2)NC(=O)NC1c1cccc([N+](=O)[O-])c1` (configuration not stated), the normalized B-score (activity score, 25-100; higher = stronger inhibition) result is “inactive”.

For `Cn1c(=O)cc(OCCCC(=O)N2CCN(Cc3ccc4c(c3)OCO4)CC2)c2ccccc21`, the normalized B-score (activity score, 25-100; higher = stronger inhibition) entry was “inactive”. As for `COC(=O)c1ccc(COC(=O)c2c(C)nn(Cc3ccccc3Cl)c2Cl)o1`, the normalized B-score (activity score, 25-100; higher = stronger inhibition) is 25 (active).

Take `CN1C(=O)/C(=C\c2cc(Br)cs2)c2ccccc21`: the normalized B-score (activity score, 25-100; higher = stronger inhibition) entry was “inactive”. For `NC(=O)C1=C[C@@H](c2ccc3c(c2)OCO3)C[C@@H](OCCCCO)O1` the value was “inactive”. For `Cc1cnc(NC(=O)c2ccccn2)s1` the value was “inactive”; for `COc1ccc(Cl)cc1NC(=O)CN(C)C(=O)c1cc2ccccc2cc1OC`, “inactive”. As for `N#Cc1nc(N)nc(N(c2ccccc2)c2ccccc2)n1`, the figure is 100 (active); as for `Cc1ccc(CSc2nc(-c3ccccc3)c(C#N)c(=O)[nH]2)cc1`, 100 (active).

`CCOc1ncccc1C(=O)N(C)CC(=O)Nc1ccc(F)cc1`: the normalized B-score (activity score, 25-100; higher = stronger inhibition) entry is “inactive”. In the case of `COc1cccc(NC(=O)CCc2nnc3ccc(N4CCC(C)CC4)nn23)c1`, the normalized B-score (activity score, 25-100; higher = stronger inhibition) result is “inactive”. In the case of `COc1ccc(CCNC(=O)CS(=O)(=O)Cc2nc(-c3ccc(C)cc3)oc2C)cc1OC`, the normalized B-score (activity score, 25-100; higher = stronger inhibition) result is “inactive”. `C#CCO[C@@H]1C[C@H](n2cnc3c(=O)[nH]c(NC(=O)C(C)C)nc32)O[C@@H]1CO`: the normalized B-score (activity score, 25-100; higher = stronger inhibition) entry is “inactive”. With `O=C1NCCn2nc3ccccc3c21`, the normalized B-score (activity score, 25-100; higher = stronger inhibition) entry was “inactive”. As for `Fc1ccc(CSc2nnc(-c3cc4c(s3)-c3ccccc3CC4)o2)cc1`, the figure is 100 (active).

For `CSc1nnc2c(n1)OC(c1ccsc1)N(C(C)=O)c1ccccc1-2` (configuration not stated), the normalized B-score (activity score, 25-100; higher = stronger inhibition) was 100 (active). With `CCOc1ccc(S(=O)(=O)N2CCN(C(=S)NCC3CCCO3)CC2)cc1` (configuration not stated), the normalized B-score (activity score, 25-100; higher = stronger inhibition) result was “inactive”. As for `Nc1nonc1-n1nnc(C(=O)N/N=C/c2cc(Br)ccc2O)c1CSC1=NCCS1`, the entry is “inactive”.

With `Cc1ccc(-c2nn(C(C)(C)C)c3ncnc(N)c23)cc1`, the normalized B-score (activity score, 25-100; higher = stronger inhibition) result was “inactive”.

For the compound `O=C(CSc1nnc(-c2cccs2)n1Cc1ccccc1)N1CCc2ccccc2C1`, the normalized B-score (activity score, 25-100; higher = stronger inhibition) result was “inactive”. For `O=C(O)c1ccc(Cn2c(=S)[nH]c3cc(Cl)ccc3c2=O)cc1`, the normalized B-score (activity score, 25-100; higher = stronger inhibition) result is “inactive”. For `CCN(CC)S(=O)(=O)c1ccc(N(C)CCc2ccc(OC)c(OC)c2)nc1` the value was “inactive”; for `O=C(Nc1ccc(Cl)cc1)/C(=C1\CCCN1)[N+](=O)[O-]`, “inactive”.

For the compound `Cc1ccccc1Cn1c(=O)[nH]c2ccccc21`, the normalized B-score (activity score, 25-100; higher = stronger inhibition) result is “inactive”. In the case of `Cc1ccc(N2CC(C(=O)Nc3ccc(S(=O)(=O)N4CCCC4)cc3)CC2=O)cc1C` (configuration not stated), the normalized B-score (activity score, 25-100; higher = stronger inhibition) entry is “inactive”.

In the case of `CSCCC(C(=O)NC1=NCCS1)N1C(=O)c2ccccc2C1=O` (configuration not stated), the normalized B-score (activity score, 25-100; higher = stronger inhibition) entry is “inactive”.

Take `CCCCn1c(N)c(N(CC(C)C)C(=O)CN(C)S(=O)(=O)c2ccc(F)cc2)c(=O)[nH]c1=O`: the normalized B-score (activity score, 25-100; higher = stronger inhibition) entry is “inactive”. Consider `Cn1cc(C(=O)c2ccc(Cl)cc2Cl)cc1C(=O)NN`, for which the normalized B-score (activity score, 25-100; higher = stronger inhibition) entry was “inactive”. Regarding `COc1ccccc1CNC(=O)CNC(=O)c1cn(-c2ccccc2OC)c(=O)c2ccccc12`, the normalized B-score (activity score, 25-100; higher = stronger inhibition) entry was “inactive”. For `CCN(CC)S(=O)(=O)c1ccc(N(C)Cc2cccc(OC)c2OC)nc1` the value was 25 (active); for `COc1ccc(NC(=O)C2CCN(S(=O)(=O)c3ccc4[nH]c(=O)oc4c3)CC2)c(OC)c1`, “inactive”. As for `Cc1nnc(SCCCCSc2nnc(C)c(=O)[nH]2)[nH]c1=O`, the entry is “inactive”; as for `COc1ccc(Cc2nnc(SCC(=O)c3cccc([N+](=O)[O-])c3)n2C)cc1`, “inactive”.

With `CN(C)/C=N/c1cc(=O)n(C)c(=O)n1CC1CC1`, the normalized B-score (activity score, 25-100; higher = stronger inhibition) entry was “inactive”. In the case of `Cc1cc2cc3c(cc2nc1SCC(=O)Nc1c(C)cccc1C)CCC3`, the normalized B-score (activity score, 25-100; higher = stronger inhibition) result was “inactive”. As for `Cc1nc2c(C(=O)NCc3ccc4c(c3)OCO4)c[nH]n2c(=O)c1Cc1ccccc1F`, the figure is 100 (active). On to `COc1ccc(C(=O)Nc2cc(C)c(NC(=O)c3ccccc3OC)cn2)cc1`, for which the normalized B-score (activity score, 25-100; higher = stronger inhibition) entry was “inactive”.

Values taken from PubChem BioAssay AID588511 (Johns Hopkins Ion Channel Center, 2011).
